In the supplement of paper PMC11732987, “Enantioselective OTUD7B fragment discovery through chemoproteomics screening and high-throughput optimisation” (Communications Chemistry, 2025):

How the values were obtained:
Assay in all cases: log2 ratio of Biotin-Ahx-Ub-VS probe labelling (fragment/DMSO); higher = less target engagement (more negative = stronger competition), active = hit call of the paper (q ≤ 0.05, log2 ratio ≤ -1)
Conditions in all cases: compound concentration: 200 uM; treatment time: 3 h
[1] = target: T1, USP42 (UniProt Q9H9J4)
T1 sequence (whole entry): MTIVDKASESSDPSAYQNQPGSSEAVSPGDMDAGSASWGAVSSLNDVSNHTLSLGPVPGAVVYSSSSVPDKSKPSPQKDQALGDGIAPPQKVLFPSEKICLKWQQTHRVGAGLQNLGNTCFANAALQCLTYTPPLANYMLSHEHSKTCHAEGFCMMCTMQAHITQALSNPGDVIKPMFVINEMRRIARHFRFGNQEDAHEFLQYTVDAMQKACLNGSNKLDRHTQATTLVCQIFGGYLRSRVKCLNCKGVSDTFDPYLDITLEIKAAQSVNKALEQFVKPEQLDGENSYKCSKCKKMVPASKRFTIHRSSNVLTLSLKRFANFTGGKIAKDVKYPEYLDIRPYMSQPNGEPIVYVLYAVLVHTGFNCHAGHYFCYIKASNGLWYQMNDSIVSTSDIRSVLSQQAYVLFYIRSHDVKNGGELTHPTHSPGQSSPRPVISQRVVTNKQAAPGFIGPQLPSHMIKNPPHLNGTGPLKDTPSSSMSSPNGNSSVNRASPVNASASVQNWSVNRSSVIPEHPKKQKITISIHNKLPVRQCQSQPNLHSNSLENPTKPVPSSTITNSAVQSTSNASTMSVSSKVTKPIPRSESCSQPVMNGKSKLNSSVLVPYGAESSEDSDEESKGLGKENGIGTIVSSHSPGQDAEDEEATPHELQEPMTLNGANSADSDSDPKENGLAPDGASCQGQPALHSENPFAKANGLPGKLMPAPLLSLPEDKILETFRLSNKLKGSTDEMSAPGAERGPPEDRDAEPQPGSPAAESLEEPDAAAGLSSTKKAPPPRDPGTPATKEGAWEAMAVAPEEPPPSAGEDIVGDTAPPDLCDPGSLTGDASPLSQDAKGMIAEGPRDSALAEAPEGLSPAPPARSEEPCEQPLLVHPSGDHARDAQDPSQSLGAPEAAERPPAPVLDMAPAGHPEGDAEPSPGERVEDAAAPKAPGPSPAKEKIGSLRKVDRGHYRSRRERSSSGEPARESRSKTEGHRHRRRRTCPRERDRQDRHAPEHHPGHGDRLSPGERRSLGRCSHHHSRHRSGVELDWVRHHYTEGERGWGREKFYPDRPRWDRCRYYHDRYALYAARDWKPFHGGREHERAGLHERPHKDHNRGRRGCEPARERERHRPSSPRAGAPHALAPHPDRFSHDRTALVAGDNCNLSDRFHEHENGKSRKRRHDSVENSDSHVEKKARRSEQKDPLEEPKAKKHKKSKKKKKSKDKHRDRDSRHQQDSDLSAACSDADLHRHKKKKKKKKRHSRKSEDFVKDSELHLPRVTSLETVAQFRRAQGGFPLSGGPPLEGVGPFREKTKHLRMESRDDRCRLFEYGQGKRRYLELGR
In short: (§1)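 The table lists average log2 ratios of fragment over vehicle, from an unpaired t-test on global-median-normalised Spectronaut label-free quantities. Proteins with ≥2 unique peptides were used. Samples were HEK293T lysate (495 µg) treated in triplicate with fragment at 200 µM or vehicle for 3 h, then with Biotin-Ahx-Ub-VS (0.5 µM final) for 1 h, with labelled DUBs NeutrAvidin-enriched and run by diaPASEF LC-MS/MS.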

[2] = target: USP46 (UniProt P62068)
In short: as §1

[3] = target: T2, USP47 (UniProt Q96K76)
T2 sequence (whole entry): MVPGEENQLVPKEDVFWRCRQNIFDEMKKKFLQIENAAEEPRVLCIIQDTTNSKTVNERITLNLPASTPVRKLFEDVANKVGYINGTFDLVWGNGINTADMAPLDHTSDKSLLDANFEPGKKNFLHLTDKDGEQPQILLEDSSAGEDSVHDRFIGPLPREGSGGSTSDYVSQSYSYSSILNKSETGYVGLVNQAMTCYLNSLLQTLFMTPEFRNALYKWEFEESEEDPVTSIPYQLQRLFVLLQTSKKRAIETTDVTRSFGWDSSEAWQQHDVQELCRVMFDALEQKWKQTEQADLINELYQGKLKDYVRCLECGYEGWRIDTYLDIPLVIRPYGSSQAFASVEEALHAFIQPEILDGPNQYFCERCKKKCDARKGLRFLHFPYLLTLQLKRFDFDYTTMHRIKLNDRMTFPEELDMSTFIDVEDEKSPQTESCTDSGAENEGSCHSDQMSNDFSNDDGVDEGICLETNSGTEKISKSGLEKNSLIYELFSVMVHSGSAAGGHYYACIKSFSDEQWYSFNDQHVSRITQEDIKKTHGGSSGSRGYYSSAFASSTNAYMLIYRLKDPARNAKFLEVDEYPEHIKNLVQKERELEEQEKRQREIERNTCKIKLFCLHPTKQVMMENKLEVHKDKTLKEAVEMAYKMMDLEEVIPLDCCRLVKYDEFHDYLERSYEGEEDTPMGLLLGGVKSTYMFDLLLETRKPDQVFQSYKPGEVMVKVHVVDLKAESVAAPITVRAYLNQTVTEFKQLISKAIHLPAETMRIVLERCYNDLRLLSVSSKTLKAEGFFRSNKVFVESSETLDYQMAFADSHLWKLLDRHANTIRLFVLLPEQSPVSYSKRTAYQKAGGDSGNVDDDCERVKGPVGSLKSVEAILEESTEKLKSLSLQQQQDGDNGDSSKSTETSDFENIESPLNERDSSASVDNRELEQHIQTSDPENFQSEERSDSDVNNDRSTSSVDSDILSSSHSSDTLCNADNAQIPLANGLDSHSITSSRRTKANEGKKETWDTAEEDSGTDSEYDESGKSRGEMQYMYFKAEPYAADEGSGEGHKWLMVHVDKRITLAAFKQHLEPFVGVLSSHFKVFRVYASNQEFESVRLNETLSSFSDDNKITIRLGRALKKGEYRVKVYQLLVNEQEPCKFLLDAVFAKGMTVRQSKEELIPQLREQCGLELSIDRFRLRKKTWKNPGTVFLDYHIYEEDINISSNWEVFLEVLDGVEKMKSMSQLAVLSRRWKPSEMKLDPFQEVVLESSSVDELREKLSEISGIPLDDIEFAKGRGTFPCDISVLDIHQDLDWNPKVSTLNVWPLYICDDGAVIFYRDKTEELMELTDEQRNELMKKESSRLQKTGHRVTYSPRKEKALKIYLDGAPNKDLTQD
In short: as §1

[4] = target: T3, USP48 (UniProt Q86UV5)
T3 sequence (whole entry): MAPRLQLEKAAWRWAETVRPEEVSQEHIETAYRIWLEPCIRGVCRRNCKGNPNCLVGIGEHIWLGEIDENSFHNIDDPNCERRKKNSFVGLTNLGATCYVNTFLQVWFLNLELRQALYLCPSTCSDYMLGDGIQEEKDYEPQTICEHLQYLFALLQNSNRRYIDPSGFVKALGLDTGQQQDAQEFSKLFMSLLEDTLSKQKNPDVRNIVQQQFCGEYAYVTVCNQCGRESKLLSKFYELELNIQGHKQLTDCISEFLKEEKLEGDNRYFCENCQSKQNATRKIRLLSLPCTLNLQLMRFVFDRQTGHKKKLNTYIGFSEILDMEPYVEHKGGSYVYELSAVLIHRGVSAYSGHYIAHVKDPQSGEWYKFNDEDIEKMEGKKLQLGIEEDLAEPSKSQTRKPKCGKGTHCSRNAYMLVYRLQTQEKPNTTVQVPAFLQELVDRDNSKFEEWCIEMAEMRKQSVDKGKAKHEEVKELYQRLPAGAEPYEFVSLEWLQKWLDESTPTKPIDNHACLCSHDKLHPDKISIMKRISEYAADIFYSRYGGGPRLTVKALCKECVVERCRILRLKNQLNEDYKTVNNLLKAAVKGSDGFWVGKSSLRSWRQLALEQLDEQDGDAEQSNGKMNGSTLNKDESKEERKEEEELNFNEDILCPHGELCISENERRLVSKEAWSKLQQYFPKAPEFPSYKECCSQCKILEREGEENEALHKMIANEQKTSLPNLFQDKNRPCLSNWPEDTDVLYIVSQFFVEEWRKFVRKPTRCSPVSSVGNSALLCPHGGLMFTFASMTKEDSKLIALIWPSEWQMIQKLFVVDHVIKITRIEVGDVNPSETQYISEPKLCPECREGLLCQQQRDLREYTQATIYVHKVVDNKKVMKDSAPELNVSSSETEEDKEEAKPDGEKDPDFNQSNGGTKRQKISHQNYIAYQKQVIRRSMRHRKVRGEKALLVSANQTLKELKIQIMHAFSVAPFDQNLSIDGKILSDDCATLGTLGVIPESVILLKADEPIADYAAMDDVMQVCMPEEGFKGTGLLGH
In short: as §1

[5] = target: T4, USP5 (UniProt P45974)
T4 sequence (whole entry): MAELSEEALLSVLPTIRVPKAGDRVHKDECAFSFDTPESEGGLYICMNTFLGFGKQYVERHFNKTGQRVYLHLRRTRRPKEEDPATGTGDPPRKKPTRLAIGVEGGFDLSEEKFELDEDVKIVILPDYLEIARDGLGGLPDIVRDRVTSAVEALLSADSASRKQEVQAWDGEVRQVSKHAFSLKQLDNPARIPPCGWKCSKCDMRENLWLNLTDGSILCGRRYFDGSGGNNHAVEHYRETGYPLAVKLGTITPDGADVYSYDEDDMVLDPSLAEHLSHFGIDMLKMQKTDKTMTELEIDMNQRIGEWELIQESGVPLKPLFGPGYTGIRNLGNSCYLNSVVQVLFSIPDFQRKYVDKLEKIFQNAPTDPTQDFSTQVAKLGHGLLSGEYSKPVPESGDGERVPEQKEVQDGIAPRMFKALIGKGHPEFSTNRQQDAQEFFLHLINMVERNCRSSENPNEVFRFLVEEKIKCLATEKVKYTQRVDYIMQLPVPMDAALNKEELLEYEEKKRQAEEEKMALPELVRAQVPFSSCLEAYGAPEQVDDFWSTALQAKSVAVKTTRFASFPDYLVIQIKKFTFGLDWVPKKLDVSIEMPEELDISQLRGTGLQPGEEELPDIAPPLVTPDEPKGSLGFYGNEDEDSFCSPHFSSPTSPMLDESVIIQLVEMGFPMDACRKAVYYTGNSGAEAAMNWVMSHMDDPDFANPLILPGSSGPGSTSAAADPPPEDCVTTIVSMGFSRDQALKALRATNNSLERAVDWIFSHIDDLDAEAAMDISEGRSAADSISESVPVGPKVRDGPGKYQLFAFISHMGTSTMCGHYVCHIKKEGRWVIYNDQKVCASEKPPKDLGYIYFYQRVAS
In short: as §1

[6] = target: USP54 (UniProt Q70EL1)
In short: as §1

[7] = target: USP7 (UniProt Q93009)
In short: as §1

[8] = target: T5, USP8 (UniProt P40818)
T5 sequence (whole entry): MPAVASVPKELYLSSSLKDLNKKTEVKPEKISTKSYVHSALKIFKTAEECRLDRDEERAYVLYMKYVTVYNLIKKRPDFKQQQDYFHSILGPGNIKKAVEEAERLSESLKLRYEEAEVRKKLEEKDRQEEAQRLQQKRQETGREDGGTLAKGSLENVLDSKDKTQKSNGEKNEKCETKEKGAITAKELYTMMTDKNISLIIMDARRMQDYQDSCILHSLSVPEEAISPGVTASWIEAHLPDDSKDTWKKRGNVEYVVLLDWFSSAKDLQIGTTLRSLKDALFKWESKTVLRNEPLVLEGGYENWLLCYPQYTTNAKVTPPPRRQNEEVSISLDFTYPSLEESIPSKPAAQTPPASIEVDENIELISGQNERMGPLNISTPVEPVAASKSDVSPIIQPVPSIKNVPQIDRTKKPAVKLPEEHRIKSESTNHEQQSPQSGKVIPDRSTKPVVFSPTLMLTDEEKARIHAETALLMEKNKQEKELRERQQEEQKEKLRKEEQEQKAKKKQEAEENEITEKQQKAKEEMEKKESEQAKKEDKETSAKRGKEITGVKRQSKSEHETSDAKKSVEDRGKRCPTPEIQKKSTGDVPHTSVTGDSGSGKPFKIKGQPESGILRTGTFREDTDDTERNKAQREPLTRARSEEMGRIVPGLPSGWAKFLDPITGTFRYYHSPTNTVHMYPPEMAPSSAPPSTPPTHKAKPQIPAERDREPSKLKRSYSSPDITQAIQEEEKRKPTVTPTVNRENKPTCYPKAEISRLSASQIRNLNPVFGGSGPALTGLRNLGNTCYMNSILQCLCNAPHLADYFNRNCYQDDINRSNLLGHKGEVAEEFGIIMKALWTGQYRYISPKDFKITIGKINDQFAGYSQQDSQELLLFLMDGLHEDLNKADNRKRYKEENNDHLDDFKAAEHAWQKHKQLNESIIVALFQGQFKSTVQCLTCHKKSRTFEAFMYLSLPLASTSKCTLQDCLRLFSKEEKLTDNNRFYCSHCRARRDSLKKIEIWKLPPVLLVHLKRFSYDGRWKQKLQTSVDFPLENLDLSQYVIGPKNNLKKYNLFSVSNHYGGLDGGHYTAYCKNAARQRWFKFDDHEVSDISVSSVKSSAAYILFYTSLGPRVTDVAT
In short: as §1

[9] = target: USP9X (UniProt Q93008)
In short: as §1

[10] = target: UniProt O00487
In short: as §1

Measured: log2 ratio of Biotin-Ahx-Ub-VS probe labelling

USP7, sequence (Q93009 whole entry, looked up): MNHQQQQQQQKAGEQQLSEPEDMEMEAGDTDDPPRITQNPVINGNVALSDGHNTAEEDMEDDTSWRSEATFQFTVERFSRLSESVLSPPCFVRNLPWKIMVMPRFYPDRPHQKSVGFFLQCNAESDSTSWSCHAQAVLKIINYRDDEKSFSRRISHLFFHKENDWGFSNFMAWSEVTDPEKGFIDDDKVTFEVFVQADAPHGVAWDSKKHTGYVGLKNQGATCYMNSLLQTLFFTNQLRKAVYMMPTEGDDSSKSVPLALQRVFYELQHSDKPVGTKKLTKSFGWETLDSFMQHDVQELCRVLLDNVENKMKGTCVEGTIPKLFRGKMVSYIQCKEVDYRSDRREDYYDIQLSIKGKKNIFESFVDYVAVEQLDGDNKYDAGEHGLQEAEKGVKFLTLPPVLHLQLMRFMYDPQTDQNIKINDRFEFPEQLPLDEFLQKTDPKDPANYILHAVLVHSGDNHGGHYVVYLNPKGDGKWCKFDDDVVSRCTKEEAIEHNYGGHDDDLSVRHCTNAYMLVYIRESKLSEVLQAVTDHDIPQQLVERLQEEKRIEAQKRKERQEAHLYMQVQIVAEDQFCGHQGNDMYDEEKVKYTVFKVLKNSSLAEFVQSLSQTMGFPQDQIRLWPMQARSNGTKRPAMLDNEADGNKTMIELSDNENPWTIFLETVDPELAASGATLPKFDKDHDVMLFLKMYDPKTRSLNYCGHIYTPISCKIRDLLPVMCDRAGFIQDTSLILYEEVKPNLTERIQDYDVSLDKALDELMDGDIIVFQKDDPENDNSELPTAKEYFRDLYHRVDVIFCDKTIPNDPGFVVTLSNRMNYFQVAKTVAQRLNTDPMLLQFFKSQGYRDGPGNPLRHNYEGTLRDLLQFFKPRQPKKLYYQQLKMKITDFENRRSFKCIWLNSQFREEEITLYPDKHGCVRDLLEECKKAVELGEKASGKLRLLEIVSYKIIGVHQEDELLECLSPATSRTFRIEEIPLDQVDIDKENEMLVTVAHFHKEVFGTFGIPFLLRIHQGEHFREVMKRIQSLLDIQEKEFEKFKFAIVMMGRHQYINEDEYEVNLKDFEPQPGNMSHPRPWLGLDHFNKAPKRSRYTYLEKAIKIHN
USP46, sequence (P62068 whole entry): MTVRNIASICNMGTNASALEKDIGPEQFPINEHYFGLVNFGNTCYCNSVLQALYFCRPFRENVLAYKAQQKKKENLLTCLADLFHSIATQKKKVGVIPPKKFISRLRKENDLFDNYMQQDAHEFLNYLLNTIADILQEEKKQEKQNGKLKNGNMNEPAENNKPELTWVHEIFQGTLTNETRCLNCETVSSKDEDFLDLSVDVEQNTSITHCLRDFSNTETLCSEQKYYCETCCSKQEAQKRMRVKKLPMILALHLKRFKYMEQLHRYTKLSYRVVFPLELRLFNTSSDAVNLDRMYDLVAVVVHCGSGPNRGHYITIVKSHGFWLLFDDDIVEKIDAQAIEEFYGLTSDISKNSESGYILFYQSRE
USP54, sequence (Q70EL1 whole entry): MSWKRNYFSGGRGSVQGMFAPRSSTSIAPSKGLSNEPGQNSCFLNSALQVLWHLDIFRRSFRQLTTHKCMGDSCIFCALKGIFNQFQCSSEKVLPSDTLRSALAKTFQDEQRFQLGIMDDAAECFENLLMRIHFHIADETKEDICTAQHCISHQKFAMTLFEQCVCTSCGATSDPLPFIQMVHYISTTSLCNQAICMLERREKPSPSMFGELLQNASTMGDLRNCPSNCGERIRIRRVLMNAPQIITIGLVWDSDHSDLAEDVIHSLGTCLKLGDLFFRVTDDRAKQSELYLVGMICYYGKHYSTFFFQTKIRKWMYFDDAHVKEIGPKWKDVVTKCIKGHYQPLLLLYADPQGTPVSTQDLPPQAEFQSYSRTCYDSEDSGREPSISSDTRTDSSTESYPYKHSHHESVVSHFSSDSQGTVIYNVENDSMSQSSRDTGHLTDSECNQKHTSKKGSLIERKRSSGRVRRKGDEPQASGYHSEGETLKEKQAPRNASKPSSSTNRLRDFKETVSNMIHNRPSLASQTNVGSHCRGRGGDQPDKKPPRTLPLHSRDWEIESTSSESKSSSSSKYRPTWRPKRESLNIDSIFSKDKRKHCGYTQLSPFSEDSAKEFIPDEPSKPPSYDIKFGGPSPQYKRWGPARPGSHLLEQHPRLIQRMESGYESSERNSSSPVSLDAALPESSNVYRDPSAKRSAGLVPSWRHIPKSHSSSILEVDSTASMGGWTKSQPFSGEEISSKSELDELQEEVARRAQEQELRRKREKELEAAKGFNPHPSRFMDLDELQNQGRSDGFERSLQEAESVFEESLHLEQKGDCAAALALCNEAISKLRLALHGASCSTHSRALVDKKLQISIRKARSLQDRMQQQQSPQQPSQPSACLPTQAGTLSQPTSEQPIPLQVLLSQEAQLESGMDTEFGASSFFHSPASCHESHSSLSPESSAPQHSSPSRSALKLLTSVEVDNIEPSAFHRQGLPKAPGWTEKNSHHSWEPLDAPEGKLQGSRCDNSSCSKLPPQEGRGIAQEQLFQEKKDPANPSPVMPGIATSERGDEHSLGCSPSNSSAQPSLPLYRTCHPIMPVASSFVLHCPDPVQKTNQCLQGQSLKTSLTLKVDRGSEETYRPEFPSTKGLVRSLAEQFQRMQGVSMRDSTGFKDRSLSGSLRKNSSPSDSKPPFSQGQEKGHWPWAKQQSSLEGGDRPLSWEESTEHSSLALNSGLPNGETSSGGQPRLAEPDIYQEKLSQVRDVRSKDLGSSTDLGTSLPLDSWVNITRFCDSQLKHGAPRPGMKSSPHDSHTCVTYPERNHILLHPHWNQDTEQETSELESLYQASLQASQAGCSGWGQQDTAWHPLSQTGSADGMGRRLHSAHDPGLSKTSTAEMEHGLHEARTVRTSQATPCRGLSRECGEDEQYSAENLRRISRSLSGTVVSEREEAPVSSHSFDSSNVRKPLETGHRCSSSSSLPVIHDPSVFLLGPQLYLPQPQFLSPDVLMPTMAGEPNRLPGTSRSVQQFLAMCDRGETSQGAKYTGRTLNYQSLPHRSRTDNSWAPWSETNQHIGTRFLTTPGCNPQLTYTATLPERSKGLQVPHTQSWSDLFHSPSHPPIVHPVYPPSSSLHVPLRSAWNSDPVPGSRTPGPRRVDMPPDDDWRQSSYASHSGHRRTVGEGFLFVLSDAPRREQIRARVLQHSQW
UniProt O00487, sequence (O00487 whole entry): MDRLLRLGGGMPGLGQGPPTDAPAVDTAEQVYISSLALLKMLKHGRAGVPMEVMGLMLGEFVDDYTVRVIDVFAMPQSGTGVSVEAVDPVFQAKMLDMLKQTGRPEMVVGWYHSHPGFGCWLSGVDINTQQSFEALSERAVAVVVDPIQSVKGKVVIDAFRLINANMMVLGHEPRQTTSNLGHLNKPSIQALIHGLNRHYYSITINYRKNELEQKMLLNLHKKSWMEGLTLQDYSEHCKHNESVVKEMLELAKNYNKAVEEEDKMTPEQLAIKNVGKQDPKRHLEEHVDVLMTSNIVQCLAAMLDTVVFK

O=C(CCl)Nc1cccc(C(=O)N2CCSCC2)c1
inactive: [1] 0.397 | [2] -0.00544 | [3] 0.175 | [4] -0.0892 | [5] -0.171 | [6] -0.177 | [7] -0.299 | [8] -0.00928 | [9] -0.091 | [10] 0.0356
